Only some compounds are listed: those with a hit (about 1.3% of all), similar ones and a draw of the others.
RAD54 inh: inhibitors of human RAD54 branch migration, primary screen, biochemical, fluorescence, single point; RAD54 Holliday junction branch migration, FAM/BHQ fluorescence; inhibition, % at 10.4 µM; 360,000 compounds, 0.14% hits;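 active = mean normalized replicate activity at least 40 and at least half of replicates scoring 40 or more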;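 also: 0% = median of neutral control wells and 100% = median of positive control wells; inhibitors cause a drop in the FAM fluorescence signal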
MIN6 prolif-1: inducers of MIN6 beta-cell proliferation, primary screen, ATP luminescence, uHTS; MIN6 cells proliferation, ATPlite luminescence, 48 h; cells starved in 0.2% serum; 100% = growth in 10% serum; proliferation, % at 10 µM; 330,000 compounds, 0.29% hits;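 active = compounds whose signal lies at least 3.5 SD above the mean of all wells on their plate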;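 also: 0% = DMSO-treated cells in low-serum medium and 100% = 10% serum control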
FID counter: compounds displacing fluorescent DNA intercalator, primary screen, artefact control for HCV NS3 helicase inhibitor project, biochemical, FID fluorescence; DNA fluorescent intercalator displacement; inhibition, % at 7.9 µM; 290,000 compounds, 0.17% hits; AID 1845, 2009; in the data active = inhibition above about 37%;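 also: 0% = vehicle and 100% = reference compound; higher means more ethidium bromide displaced from hairpin DNA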
UBC13 polyUb: UBC13 polyubiquitin chain formation inhibitors, primary screen, biochemical, TR-FRET, uHTS | Ubiquitin-conjugating enzyme E2 N (Homo sapiens), P61088 | inhibition, % at 20 µM | 330,000 compounds, 0.47% hits | AID 485273, 2010; in the data active = inhibition above about 45%, passing the limit was not always enough
Target sequence (P61088 whole entry, looked up): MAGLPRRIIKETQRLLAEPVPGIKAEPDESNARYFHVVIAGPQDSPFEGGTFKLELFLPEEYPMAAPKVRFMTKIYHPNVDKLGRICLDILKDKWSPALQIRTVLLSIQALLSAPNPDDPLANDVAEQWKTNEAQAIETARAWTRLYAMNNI
PREPL inhibitor: PREPL enzyme inhibitors, primary screen, biochemical, fluorescence polarization; 320,000 compounds, 0.68% hits; inhibition, % at 5.96 µM; recombinant PREPL, fluorescence polarization activity-based probe; AID 2751, 2010; Prolyl endopeptidase-like (Homo sapiens), Q4J6C6;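 also: 0% = enzyme with DMSO and 100% = wells lacking enzyme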
RAD52 anneal inh: RAD52 DNA annealing inhibitors, primary screen, biochemical, FRET, single point, set 2; DNA repair protein RAD52 homolog (Homo sapiens), P43351; AID 651710, 2012; 360,000 compounds, 0.46% hits; inhibition, % at 18.7 µM; recombinant RAD52 DNA annealing, FRET fluorescence;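 active = every replicate showing at least 50% inhibition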
Target sequence (P43351 whole entry, looked up): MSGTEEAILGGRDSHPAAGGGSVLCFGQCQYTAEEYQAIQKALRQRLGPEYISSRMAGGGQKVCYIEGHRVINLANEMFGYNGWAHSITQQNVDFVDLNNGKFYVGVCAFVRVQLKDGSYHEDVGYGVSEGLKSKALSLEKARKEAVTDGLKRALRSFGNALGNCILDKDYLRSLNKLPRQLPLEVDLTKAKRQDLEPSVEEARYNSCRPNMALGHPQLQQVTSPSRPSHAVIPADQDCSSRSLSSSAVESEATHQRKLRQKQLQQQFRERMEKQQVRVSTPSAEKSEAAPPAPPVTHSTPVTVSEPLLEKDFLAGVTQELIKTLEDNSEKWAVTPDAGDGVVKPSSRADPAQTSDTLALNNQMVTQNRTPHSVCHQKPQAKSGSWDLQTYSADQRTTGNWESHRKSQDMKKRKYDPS
MIN6 prolif-2: inducers of beta-cell proliferation in MIN6, confirmation, MIN6 cells, mouse; shares compounds with MIN6 prolif-1; ATPlite luminescence, 48 h; cells kept in 0.2% serum; scaled between 0.2% and 10% serum; proliferation increase, % at 50 µM; 920 tested, under 10 active; AID 463095, 2010;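 active = proliferation increase above 40% at any of the four tested concentrations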
PREPL confirm: human PREPL enzyme inhibitors, confirmation, biochemical, fluorescence polarization; shares compounds with PREPL inhibitor; recombinant PREPL, fluorescence polarization activity probe; inhibition, % at 5.96 µM; 2,000 compounds, 67% hits; AID 2803, 2010;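 also: 0% = protein with DMSO and 100% = wells lacking protein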
Starred values were filed as active, the others as inactive; i = inactive; x = not tested or not shown. Rule as the data show it, unless noted: active = inhibition above about 43%; inactive = the rest.

SMILES	RAD54 inh	MIN6 prolif-1	FID counter	UBC13 polyUb	PREPL inhibitor	RAD52 anneal inh	PREPL confirm	others
O=C(Cc1cccnc1)N1CCCCN2[C@@H](CO)[C@@H](c3ccc(C#CC4CC4)cc3)[C@@H]2C1	-7.5	x	x	x	x	10.4	x
Oc1ccccc1-[n+]1c(-c2ccccc2)cc(-c2ccccc2)cc1-c1ccccc1	-4.8	-7.6	x	8.8	-5.5	6.4	x
COC(=O)[C@@H]1C[C@@]1(C)[C@@H](NP(=O)(c1ccccc1)c1ccccc1)c1ccccc1	7.4	1.4	-14.9	-7.1	48.0*	-2.2	55.8*
CCCCn1c(O)c(C(CC)=NCc2ccc3c(c2)OCO3)c(=O)[nH]c1=O	-5.8	-0.5	-15.0	5.7	48.7*	x	49.1*
CCn1nc(-c2ccccc2)nc2c(=O)n(C)c(=O)nc1-2	x	-5.5	3.9	-168.8	55.8*	x	43.6*
[O-]c1ccccc1-[n+]1c(-c2ccccc2)cc(-c2ccccc2)cc1-c1ccccc1	-0.5	-8.6	x	30.9	44.8*	60.8*	54.0*
Cc1ccc(-c2cc(-c3ccc(C)cc3)[n+](-c3ccc(C(=O)O)cc3)c(-c3ccc(C)cc3)c2)cc1	10.7	-4.2	x	-3.5	2.5	0.4	x
CCCN1[C@@H]2c3cccc(=O)n3C[C@H]1[C@H](CO)[C@H]2C(=O)N(C)C	-9.6	x	x	x	x	0.7	x
CN(C)C(=O)On1c(-c2ccccc2)nc2ccc(Cl)cc21	x	11.9*	-13.2	8.1	13.2	x	x	MIN6 prolif-2=-6.3
CCN1C[C@]2(COC)CC[C@H](O)[C@]34C1[C@](O)([C@@H](OC)[C@H]23)[C@@]1(O)C[C@H](OC)[C@H]2C[C@@H]4[C@@H]1[C@H]2OC	3.5	-2.9	x	-8.6	1.2	-3.1	x
COc1ccc(-c2nc3ccccc3c(=O)n2-c2ccc(OC)cc2)cc1	x	-1.8	-33.2	19.8	-3.7	-5.9	x
O=C1CNC[C@@H]2[C@@H](c3ccc(Br)cc3)[C@@H](CO)N12	x	x	x	x	x	1.2	x
COc1ccc2[nH]c3c(c2c1)CCN=C3C	-14.9	-0.7	x	6.1	81.8*	1.1	40.6
Brc1ccc(-[n+]2c(-c3ccccc3)cc(-c3ccccc3)cc2-c2ccccc2)cc1	7.9	-9.0	x	26.9	55.9*	14.1	55.7*
CNc1ccc2nc3ccccc3[n+](C)c2c1	98.3*	-4.9	-114.2	i	97.8*	-129.9	84.5*
CCN(CC)c1ccc(CN2CC=C(c3ccc(F)cc3)CC2)cc1	2.5	-3.3	5.5	19.9	45.8*	x	37.3
Cc1ccc(C[n+]2c(-c3ccc(C)cc3)cc(-c3ccc(C)cc3)cc2-c2ccc(C)cc2)cc1	30.0	-7.0	x	28.7	54.9*	x	52.2*
C=CCn1c(O)c(C(CC)=NCc2ccc3c(c2)OCO3)c(=O)[nH]c1=O	-3.1	-2.8	-17.8	5.1	55.1*	-6.1	53.3*
CC=Cc1ccc2n(c1=O)C[C@H]1[C@H](CO)[C@@H](C(=O)O)[C@@H]2N1S(=O)(=O)c1ccccc1F (mixture of isomers)	-1.6	x	x	x	x	-6.7	x
COC(=O)[C@H]1[C@H](CO)[C@H]2Cn3c(ccc(-c4ccccc4)c3=O)[C@@H]1N2C(=O)c1ccccc1F	-12.2	x	x	x	x	-17.2	x
COC(=O)[C@H]1[C@H](CO)[C@H]2Cn3c(ccc(-c4ccccc4F)c3=O)[C@@H]1N2	-6.8	x	x	x	x	-82.9	x
Cc1ccc(OC(=O)N(C)C[C@@H]2OCc3ccccc3-c3c(n(C)c4ccccc34)C(=O)N([C@@H](C)CO)C[C@H]2C)cc1	x	x	x	x	x	14.9	x
CCN1CC2(COC(=O)c3ccccc3N)CCC(OC)C34C5CC6C(OC)CC(O)(C5C6OC)C(O)(C(OC)C23)C14 (stereo unspecified)	-1.3	-1.5	-7.4	4.2	45.0*	x	45.1*
CC1CCCCC1NC1CCN(C)CC1 (stereo unspecified)	-2.9	6.0*	2.6	3.7	0.2	30.8	x	MIN6 prolif-2=-2.7
O=C(c1ccc2c(c1)N(Cc1ccccc1)CCS2)N1CCC2(CC1)OCCO2	15.4	1.5	-60.5	19.8	57.7*	-10.8	54.6*
SMILES	RAD54 inh	MIN6 prolif-1	FID counter	UBC13 polyUb	PREPL inhibitor	RAD52 anneal inh	PREPL confirm	others
Cc1[nH]c2ccc(OCc3ccccc3)cc2c1CCN	12.8	-4.6	18.6	7.9	50.3*	26.3	44.4*
C=CCn1c(O)c(C(CC)=NCc2cc(OC)cc(OC)c2)c(=O)[nH]c1=O	0.6	-3.8	-16.5	5.7	18.1	x	x
OCCNc1c2c(nc3ccccc13)CCCC2	21.2	4.8	4.3	-7.6	5.8	x	x
CCN1[C@@H]2c3ccc(-c4cccc(C(=O)N(C)C)c4)c(=O)n3C[C@H]1[C@H](CO)[C@H]2C(=O)OC	-19.6	x	x	x	x	5.9	x
COc1ccc(C#Cc2ccc([C@H]3[C@H](CO)N4CCCCN(C(=O)Cc5ccncc5)C[C@@H]34)cc2)cc1	-5.5	x	x	x	x	-73.3	x
N#Cc1cccc(-c2ccc([C@@H]3[C@@H](CO)N4CCCCN(C(=O)Cc5ccccc5)C[C@H]34)cc2)c1	-0.6	x	x	x	x	-44.0	x
C[n+]1c2ccccc2nc2ccc(NCCO)cc21	75.3*	-2.2	-104.5	i	69.3*	-37.6	66.2*
COc1ccc2[nH]cc(CCN)c2c1	-0.8	-3.6	0.0	1.8	13.7	-12.3	x
O=C1C(=O)c2ccccc2-c2ccccc21	3.0	-7.9	11.3	-160.4	52.9*	4.9	50.4*
CC=Cc1ccc2n(c1=O)C[C@H]1[C@H](CO)[C@@H](C(=O)N(C)C)N[C@@H]21 (mixture of isomers)	-10.9	x	x	x	x	4.1	x
CCN1C[C@]2(COC(=O)c3ccccc3N)CC[C@H](OC)C34[C@@H]5C[C@H]6[C@H](OC)[C@@H]5[C@](O)(C[C@@H]6OC)[C@@](O)([C@H]13)[C@@H](OC)[C@@H]42	-0.7	0.5	-17.2	5.8	53.1*	-4.7	46.3*
COc1ccc(CC(C)NC2CCCCCC2)cc1 (stereo unspecified)	5.8	6.1*	10.0	1.5	-3.0	-6.5	x	MIN6 prolif-2=-1.7
CC1=C2C[C@H]3[C@@H](CC=C4C[C@@H](O)CC[C@@]43C)[C@@H]2CC[C@]12O[C@@H]1C[C@H](C)CN[C@@H]1C2C (stereo partly specified)	x	x	x	x	x	-2.4	x
COC(=O)[C@H]1[C@H](CO)[C@H]2Cn3c(ccc(-c4ccc(F)cc4)c3=O)[C@@H]1N2Cc1ccccc1	0.8	x	x	x	x	-2.6	x

Compound activity deposited in PubChem BioAssay by several laboratories.
